# Laboratory results: PubChem BioAssay AID624202 (National Center for Advancing Translational Sciences (NCATS), 2012)
# Screen size: about 380,000 compounds; about 4,000 (1.1%) were called active. Not shown: some 3% with an inconclusive outcome. Calls come from the whole dose curve; as a rule, active = well fitted activation curve with a large enough effect; inconclusive = small, poorly fitted or top-dose-only effect; inactive = no such curve, though single readings can be large or run the other way. Only a selection was taken, and actives are over-represented in it overall.
# Experiment: qHTS Assay to Identify Small Molecule Activators of BRCA1 Expression; note: nearly all actives have a fitted effect of over 80% in size
# Conditions: MCF7-BRCA1-FFLuc reporter, luminescence, 48 h; series mostly up to 46.1 µM; activation: at the top concentration
# How it was run: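 48 h compound treatment of MCF7-BRCA1-FFLuc cells (phenol-red free MEM, 37 °C), then 15 min with luciferase substrate and luminescence imaging.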
# Potency is the fitted concentration of half-maximal effect.
SMILES,activation,Potency
O=C(NCCC1=CCCCC1)c1ccc(-n2cncn2)cc1,–,3.16 µM (active)
COc1ccc2c(c1OC)C(=O)N(c1ccc(O)cc1)C2,–,4.47 µM (active)
Cc1nn(C)cc1C(=O)NNC(=S)Nc1ccc(Cl)cc1,0.773% (inactive),–
CCCCn1nc(C(=O)N2CCc3ccccc32)c2ccccc2c1=O,-9.5% (inactive),–
COc1ccc(Cl)cc1C(=O)Nc1ccc(N(C)C(C)=O)cc1,-8.57% (inactive),–
O=C(Nc1ccc2nccnc2c1)c1ccco1,–,10 µM (active)
COc1cccc(N2CCN(S(=O)(=O)c3cc(Br)cc4c3N(C(=O)C3CC3)CC4)CC2)c1,3.39% (inactive),–
O=C(c1cc(COc2cccc(C(F)(F)F)c2)on1)N1CCSCC1,-8.73% (inactive),–
CCCN1CNC(=S)N(CCc2ccccc2)C1,7.02% (inactive),–
Cc1ccc(N2CC(C(=O)Nc3ccc(N(C)C)cc3)CC2=O)cc1Cl (stereo not given),0.738% (inactive),–
COc1ccc(CNc2nc(-c3ccc(Cl)cc3)cc(C(F)(F)F)n2)cc1,-6.97% (inactive),–
O=C(COC(=O)C1CC2C=CC1C2)Nc1ccccc1 (stereo not given),-10.1% (inactive),–
Cc1sc(NC(=O)C2=COCCO2)c(C#N)c1C,–,12.6 µM (active)
O=C(CN1CCCCCC1)Nc1ccc(Br)cc1[N+](=O)[O-],17.5% (inactive),–
CCc1cccc(NC(=O)CSc2nccn2C)c1,–,12.6 µM (active)
CCOC(=O)CSc1nnc(CNC(=O)c2cccs2)n1-c1ccccc1,-17.3% (inactive),–
Cn1ccc(NC(=O)Nc2ccc(Cl)cc2)n1,–,7.08 µM (active)
CN(C(=O)C1CCOC1)c1nnc(-c2cccnc2)s1 (stereo not given),-2.74% (inactive),–
C(=Nc1ccc(/C=C/c2ccnc3ccccc23)cc1)Nc1ccc(/C=C/c2ccnc3ccccc23)cc1,-8.64% (inactive),–
CCOc1ccc(CNC(=O)c2ccc3c(c2)nnn3C2CCCC2)cc1,8.43% (inactive),–
O=S(=O)(NCCOc1cccc2cccnc12)c1ccc(F)cc1,9% (inactive),–
CN(C)c1ccc(C=Nc2ccc(/C=C/c3ccnc4ccccc34)cc2)cc1,8.08% (inactive),–
Oc1ccc(Br)cc1C1C=C(c2ccc3c(c2)OCO3)NC(c2ccc(Cl)cc2)N1 (stereo not given),0% (inactive),–
COc1cc(/C=C2\Oc3ccc(C#Cc4ccc(O)cc4)cc3C2=O)cc(OC)c1,-68% (inactive),–

SMILES,activation,Potency
O=C(NC(=S)Nc1ccc(Br)cc1F)C1CCCCC1,34.2% (inactive),–
CC(C)(C)c1ccc(C(=O)C[n+]2cccc3cc(Cl)ccc32)cc1,-79% (inactive),–
Cc1oc2ncnc(N3CCCCC3)c2c1C(=O)N1CCN(c2cccc(Cl)c2)CC1,-29.6% (inactive),–
CCC(C)c1ccc(NC(=O)COC(=O)C2CCCC2)cc1 (stereo not given),63.6% (inactive),–
CCc1nnc(NC(=O)C2CCCN2S(=O)(=O)c2ccccc2)s1 (stereo not given),1.72% (inactive),–
O=C(O)c1cccnc1NC1CCCC1,0.755% (inactive),–
Oc1ccc(Cl)cc1C1C=C(c2ccc3c(c2)OCO3)NC(c2ccc(F)c(Br)c2)N1 (stereo not given),-37.8% (inactive),–
O=C(/C=C/c1ccc(Cl)cc1Cl)NCc1ccco1,–,11.2 µM (active)
Cc1ccc(NC(=O)N2CCC(O)(c3cccnc3)CC2)cc1,18% (inactive),–
COc1ccc(C2=NN(C(=O)CSc3nc(=O)n4ccc(C)cc4n3)C(c3ccc(C)cc3)C2)cc1 (stereo not given),-15.3% (inactive),–
N#Cc1ccccc1NC(=O)c1ccc2c(c1)OCO2,–,3.16 µM (active)
O=C(Nc1ccc2c(c1)OCCO2)C(C1CC1)N1CCC(Cc2ccccc2)CC1 (stereo not given),-7.79% (inactive),–
CN1C(=O)/C(=C/C=C2\SCCN2C)OC1=S,–,5.62 µM (active)
CN(C)Cc1cn(-c2ccccc2)nc1-c1ccccc1,14.5% (inactive),–
CC(=O)Nc1ccc(NC(=O)CN2CCCC(C)C2)c(Cl)c1 (stereo not given),–,11.2 µM (active)
CCc1nnc(NC(=O)CCC(=O)NCc2ccccc2OC)s1,0.553% (inactive),–
Cc1ccc(Cc2nc(-c3cccc(C)c3)no2)cc1,–,7.94 µM (active)
Cc1cccc(NC(=O)CSc2nnc(CCCCCNC(=O)OC(C)(C)C)o2)c1C,-6.49% (inactive),–
COc1cccc(NC(=O)COc2cccnc2[N+](=O)[O-])c1,84.5% (inactive),–
COc1ccc(NC(=O)COC(=O)c2n[nH]c3ccccc23)c(OC)c1,-36.1% (inactive),–
Cc1ccc(-c2noc(CSc3nnc(-c4ccc(Cl)cc4)n3C)n2)cc1,3.58% (inactive),–
Cc1snc(SCc2c(F)cccc2Cl)c1C#N,-0.438% (inactive),–
CC1(C)CC(=O)C=C(c2ccccc2CO)C1=O,14.4% (inactive),–
C/C(=N\NC(=O)c1cccc([N+](=O)[O-])c1)c1cccnc1,-22.5% (inactive),–

SMILES,activation,Potency
CCCCNc1ccc(-c2nc(-c3ccncc3)no2)cc1[N+](=O)[O-],8.14% (inactive),–
Cc1ccc(-c2nc3ccc(Cl)cn3c2Cc2ccccc2)cc1,–,10 µM (active)
O=C(c1ccc2c(=O)n(Cc3ccco3)c(=S)[nH]c2c1)N1CCCC1,-11.9% (inactive),–
CCOc1ccc(C(O)Cn2c(=N)n(CCN3CCCCC3)c3ccccc32)cc1 (stereo not given),-32.1% (inactive),–
CC(=O)c1cc2c(cc1N)OCO2,16.3% (inactive),–
COc1cc(OC)c(C(=O)NNC(=O)c2ccccc2-n2cccc2)cc1OC,-4.17% (inactive),–
COc1ccc(NC(=O)c2ccc3nc(C(C)C)oc3c2)cc1OC,43.9% (inactive),–
COc1ccc(NC(=O)Cn2c(=O)n(Cc3ccc(C(=O)NCc4ccccc4Cl)cc3)c(=O)c3ccccc32)cc1,7.5% (inactive),–
Cc1nc(NC(=O)C23CCC(C)(C(=O)O2)C3(C)C)sc1C (stereo not given),0.809% (inactive),–
CC(C)(C)c1ccc(Oc2ccc(N)cc2)cc1,-82.1% (inactive),–
CC(C)(C)C(=O)c1cnc(Nc2ccccc2)s1,–,4.47 µM (active)
Cc1ccc(-c2nc(=N)sn2Cc2ccccc2)cc1,0% (inactive),–
CCN(CC)C(=O)CSc1nnc(-c2cccc(OC)c2)o1,–,11.2 µM (active)
CC1(C)Cc2ccccc2-c2c[nH]c(=O)n21,7.61% (inactive),–
Cc1ccc(-c2nn3c(=O)cc(CN4CCN(C(=O)Nc5cccc(C(F)(F)F)c5)CC4)nc3s2)cc1,0.612% (inactive),–
COc1cccc(NC(=O)N(Cc2cn(C)c3ccccc23)C2CCCCCC2)c1,-54.9% (inactive),–
O=C(Nc1ccc(F)cc1F)c1ccc2c(=O)n3c(nc2c1)CCCCC3,4.14% (inactive),–
CCn1nnnc1SCC(=O)c1ccc(C)cc1C,–,6.31 µM (active)
Cc1cc(F)ccc1NS(=O)(=O)c1ccc(-n2cccn2)cc1,-23.9% (inactive),–
COc1ccc(C2=NN(C(C)=O)C(c3ccccc3)C2)cc1 (stereo not given),–,11.2 µM (active)
CCC(=O)Nc1ccc(C(=O)Nc2cc(C)on2)cc1,78.7% (inactive),–
Cc1cc(C)c(NC(=O)CN2CCCCCC2)c(C)c1,86.6% (inactive),–
